Reference: PubChem BioAssay (Tox21)
Values joined by “and” are separate entries in the source; they are usually repeats but may differ in a detail not shown here. Equal entries are not always repeated. Records with an inconclusive call do not appear. Where a call stands in place of a potency, no number is given. A structure can be active in one record and inactive in another. Active and inactive are the calls of the source. The call rests on the fitted dose curve; in most records, active means well fitted inhibition curve with a large enough effect in the signal ratio in the repeat runs, with a control signal flat; inconclusive means weak or mixed curves, or effect the other way; inactive means flat fitted curve, though single readings scatter; the % refers to the signal ratio.

Molecular target: D(2) dopamine receptor (Homo sapiens) (UniProt P14416)
Assay: Dopamine D2 receptor (DRD2) small molecule antagonists, cell-based qHTS assay (AID 1963595)
How it was run: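 Readout: HTRF cAMP, cAMP-d2 competing with cellular cAMP for anti-cAMP cryptate, read after 1 h. Cells: DRD2-HEK293. Conditions: 0.1 mM Ro20-1724, 12 nM quinpirole, 200 nM NKH477, 30 min RT.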
Potency means the concentration at half of the fitted maximal effect.

Sequence of D(2) dopamine receptor (Homo sapiens) (P14416 whole entry, looked up): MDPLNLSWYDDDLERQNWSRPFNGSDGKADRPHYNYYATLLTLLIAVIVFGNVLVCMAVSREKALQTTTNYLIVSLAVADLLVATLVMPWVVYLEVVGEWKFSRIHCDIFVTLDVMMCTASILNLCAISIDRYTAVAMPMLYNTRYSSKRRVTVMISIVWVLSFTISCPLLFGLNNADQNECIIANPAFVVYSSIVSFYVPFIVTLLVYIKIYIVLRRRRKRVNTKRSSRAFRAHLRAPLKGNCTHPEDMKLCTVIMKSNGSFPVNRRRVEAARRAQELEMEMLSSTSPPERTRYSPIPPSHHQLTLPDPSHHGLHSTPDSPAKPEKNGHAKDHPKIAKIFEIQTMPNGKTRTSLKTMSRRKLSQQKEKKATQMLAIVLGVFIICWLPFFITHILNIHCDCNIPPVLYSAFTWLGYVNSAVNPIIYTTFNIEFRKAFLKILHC

Question: For NNc1nncc2ccccc12, which Potency is on record?
Answer: inactive and 10.3 µM (active)

Question: How did the Potency turn out when Cc1ccc(NC(=O)N(C)C)cc1NC(=O)N(C)C was run?
Answer: inactive

Question: How did the Potency turn out when COc1ccc(N)c(OC)c1 was run?
Answer: inactive

Question: With CCCCCCC(C)(C)C(=O)O as the molecule, how does the Potency read?
Answer: inactive

Question: Cc1[nH]cnc1-c1ccc(Cl)cc1 was tested. Which Potency did it give?
Answer: inactive

Question: CC(C)CCO was tested. Which Potency did it give?
Answer: inactive

Question: CC(CCO)CCc1ccccc1 (stereo unspecified) was tested. Which Potency did it give?
Answer: inactive

Question: How did the Potency turn out when CCCCCC(=O)CC was run?
Answer: inactive

Question: How did the Potency turn out when CC(C)(C)C(=O)OCOC(=O)C1N2C(=O)CC2S(=O)(=O)C1(C)C (stereo unspecified) was run?
Answer: inactive

Question: How did the Potency turn out when COc1cc(C(=S)N2CCOCC2)ccc1O was run?
Answer: inactive

Question: How did the Potency turn out when Cc1cccc(S(=O)(=O)O)c1C was run?
Answer: inactive

Question: How did the Potency turn out when Cc1ccccc1OCC1CO1 (stereo unspecified) was run?
Answer: inactive

Question: How did the Potency turn out when CC(C)(C)OCC1CO1 (stereo unspecified) was run?
Answer: inactive

Question: Which Potency does the source give for CC(=O)c1ccc2ccccc2c1 here?
Answer: inactive

Question: With CCCC(=O)OCc1ccccc1 as the molecule, how does the Potency read?
Answer: inactive

Question: How did the Potency turn out when CC(C)CCCC(C)CCO (stereo unspecified) was run?
Answer: inactive

Question: With CCCCOC(O)CC (stereo unspecified) as the molecule, how does the Potency read?
Answer: inactive

Question: Which Potency does the source give for CC(=O)/C=C/C1C(C)=CCC(C)C1(C)C (stereo unspecified) here?
Answer: inactive

Question: O=C1OC(=O)C2CC=CCC12 (stereo unspecified) was tested. Which Potency did it give?
Answer: inactive

Question: Which Potency does the source give for Cc1ccccc1S(=O)(=O)O here?
Answer: inactive

Question: How did the Potency turn out when CCCCOC(=O)CCS was run?
Answer: inactive

Question: Which Potency does the source give for CCOC(=O)OC(=O)OCC here?
Answer: inactive

Question: CC(C)C(=O)Nc1cccc(C2CN3CCSC3=N2)c1 (stereo unspecified) was tested. Which Potency did it give?
Answer: inactive

Question: CCN1C(=O)c2ccccc2C1Nc1ccc(OCCN2CCCCC2)cc1 (stereo unspecified) was tested. Which Potency did it give?
Answer: inactive

Question: With CCOC(=O)CN1CCCC1=O as the molecule, how does the Potency read?
Answer: inactive

Question: How did the Potency turn out when CC(=O)c1cc(C)oc1C was run?
Answer: inactive

Question: Which Potency does the source give for CC(=O)N[C@@H](Cc1ccc(O)cc1)C(=O)O here?
Answer: inactive

Question: With CCO[Si](C)(OCC)OCC as the molecule, how does the Potency read?
Answer: inactive

Question: How did the activity change, negative = inhibition turn out when C[C@@H]1NC(=O)[C@@H](N)CNC(=O)[C@H](C2CCNC(N)=N2)NC(=O)/C(=C/NC(N)=O)NC(=O)[C@H](CNC(=O)C[C@@H](N)CCCN)NC1=O (stereo partly specified) was run?
Answer: -5.12% [at 0.348 µM] (inactive)

Question: Which Potency does the source give for CC(=O)CC(C)(C)C1CCCCC1 here?
Answer: inactive

Question: For O=C1CC2CC1C1CCCC21 (stereo unspecified), which Potency is on record?
Answer: inactive

Question: For CCCCOC(=O)C(C)OC(=O)CCC (stereo unspecified), which Potency is on record?
Answer: inactive

Question: C=CCCCCCCCCO was tested. Which Potency did it give?
Answer: inactive

Question: NNS(=O)(=O)c1ccc(Oc2ccc(S(=O)(=O)NN)cc2)cc1 was tested. Which Potency did it give?
Answer: inactive

Question: CO[C@@]1(NC(=O)CSC[C@@H](N)C(=O)O)C(=O)N2C(C(=O)O)=C(CSc3nnnn3C)CS[C@@H]21 was tested. Which Potency did it give?
Answer: inactive

Question: Which Potency does the source give for CCCOC(=O)C(C)O (stereo unspecified) here?
Answer: inactive

Question: For CC(S)C(=O)NCC(=O)O (stereo unspecified), which Potency is on record?
Answer: inactive

Question: How did the Potency turn out when NCCNCCO was run?
Answer: inactive

Question: How did the Potency turn out when Cc1ccc2ccccc2c1[N+](=O)[O-] was run?
Answer: inactive

Question: With CC1C(C)(C)C2=C(C(=O)CCC2)C1(C)C (stereo unspecified) as the molecule, how does the Potency read?
Answer: inactive

Question: Which Potency does the source give for COC(=O)Nc1ccc(Cl)c(Cl)c1 here?
Answer: inactive

Question: For O=C(O)c1ccc(OCCCOc2ccc(C(=O)O)cc2)cc1, which Potency is on record?
Answer: inactive

Question: With CC/C=C/CCO as the molecule, how does the Potency read?
Answer: inactive

Question: For [K+], which Potency is on record?
Answer: inactive

Question: Which Potency does the source give for NC(=O)c1ccc([N+](=O)[O-])cc1Cl here?
Answer: inactive

Question: Which Potency does the source give for CC(=O)/C=C/c1ccco1 here?
Answer: inactive

Question: For Cc1cc(C)cc(O)c1, which Potency is on record?
Answer: inactive

Question: For CCC(C)(C)CC, which Potency is on record?
Answer: inactive

Question: For CCCCC(CC)C(=O)OCCOCCOCCOC(=O)C(CC)CCCC (stereo unspecified), which Potency is on record?
Answer: inactive

Question: How did the Potency turn out when CC(C)=C1CC[C@@H](C)CC1=O was run?
Answer: inactive

Question: For CCCCCCCCOCCC#N, which Potency is on record?
Answer: inactive

Question: Which Potency does the source give for CC(O)CNCC(C)O (stereo unspecified) here?
Answer: inactive

Question: How did the Potency turn out when c1ccc(CCc2ccccc2)cc1 was run?
Answer: inactive

Question: CCO[Si](C)(C)OCC was tested. Which Potency did it give?
Answer: inactive

Question: Which Potency does the source give for CCCCCC(CC)OC(=O)CCCOc1ccc(Cl)cc1Cl (stereo unspecified) here?
Answer: inactive

Question: With CC1=CC(=O)[C@H]2C[C@@H]1C2(C)C as the molecule, how does the Potency read?
Answer: inactive

Question: CCCCCCOC(=O)C(C)CC (stereo unspecified) was tested. Which Potency did it give?
Answer: inactive

Question: Which Potency does the source give for CC(CC=O)CC(C)(C)C (stereo unspecified) here?
Answer: inactive

Question: With OC[C@H]1O[C@@H](O[C@H]2[C@H](O)[C@@H](O)[C@H](O)O[C@@H]2CO)[C@H](O)[C@@H](O)[C@H]1O as the molecule, how does the Potency read?
Answer: inactive

Question: CC(C)(C)C(=O)C(Oc1ccc(Cl)cc1)n1ccnc1 (stereo unspecified) was tested. Which Potency did it give?
Answer: inactive

Question: O=S(=O)(O)CCN1CCN(CCO)CC1 was tested. Which Potency did it give?
Answer: inactive

Question: Which Potency does the source give for O=CC1CC1 here?
Answer: inactive

Question: How did the Potency turn out when CC(C)(C)OC(=O)c1cccc(N)c1 was run?
Answer: inactive

Question: CCC(C)(C)C1CCC(OC)CC1 (stereo unspecified) was tested. Which Potency did it give?
Answer: inactive

Question: Clc1nc(Cl)c(Cl)c(Cl)c1Cl was tested. Which Potency did it give?
Answer: inactive

Question: How did the Potency turn out when COc1ccc(Cl)cc1C was run?
Answer: inactive

Question: OC1OC[C@@H](O)[C@H](O)[C@H]1O (stereo partly specified) was tested. Which Potency did it give?
Answer: inactive

Question: NC(=O)Nc1ccc(Cl)cc1 was tested. Which Potency did it give?
Answer: inactive

Question: Which Potency does the source give for CC1=C(O)C(=O)C(C)O1 (stereo unspecified) here?
Answer: inactive

Question: Which Potency does the source give for OCC1CC2CC1C1CCC(CO)C21 (stereo unspecified) here?
Answer: inactive

Question: For C=CCCCCCCCC, which Potency is on record?
Answer: inactive

Question: For COc1ccc(C(=O)CC(=O)c2ccc(C(C)(C)C)cc2)cc1, which Potency is on record?
Answer: inactive

Question: Which Potency does the source give for CCC(OCCCOC)OC(C)=O (stereo unspecified) here?
Answer: inactive

Question: Which Potency does the source give for C=C(C)C(=O)OCCC(C)OC(=O)C(=C)C (stereo unspecified) here?
Answer: inactive

Question: For CCCCN(CCCC)CCCCCCN(CCCC)CCCC, which Potency is on record?
Answer: inactive

Question: How did the Potency turn out when CCCc1ccc(O)cc1 was run?
Answer: inactive

Question: CCOC(=O)CC(C(C)=O)C(C)=O was tested. Which Potency did it give?
Answer: inactive

Question: How did the Potency turn out when CC[C@@H]1C[C@H](N(Cc2cc(C(F)(F)F)cc(C(F)(F)F)c2)C(C)=O)c2cc(C(F)(F)F)ccc2N1C(=O)OC(C)C was run?
Answer: inactive

Question: With Cc1ccccc1C(N)=O as the molecule, how does the Potency read?
Answer: inactive

Question: With C=CCCCCCCCCCCC as the molecule, how does the activity change, negative = inhibition read?
Answer: -0.184% [at 8.38 µM] (inactive)

Question: With C=CC(=O)O[C@H]1C[C@@H]2CC[C@@]1(C)C2(C)C as the molecule, how does the Potency read?
Answer: inactive
